Compound activity: PubChem BioAssay, several laboratories
L major viab: reduces viability of Leishmania major promastigotes; AID 1063; actives 9% (n = 200,000); resazurin fluorescence viability; inhibition, % at 10 µM; in the data active = inhibition above about 50%;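 also: promastigotes grown with compound for 44 hours at 28 °C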
Arbovirus anti: blocks arbovirus infection. actives 0.37% (n = 200,000). arbovirus infection cell-based antiviral screen. inhibition, % at 10 µM; in the data active = inhibition above about 30%
CHOP inh: CHOP inhibition in unfolded protein response. CHO-K1 CHOP-promoter luciferase, tunicamycin-induced, 15-18 h. inhibition, % at 10 µM. actives 3.8% (n = 220,000). AID 2732;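 active = compounds that reduced the stress-induced luciferase reporter signal by more than about 70% of percent inhibition, limit read from the data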
WT yeast gro inh: growth inhibition of WT yeast, mitochondrial fusion screen | actives 2.1% (n = 190,000) | mitochondrial fusion phenotypic screen, WT strain | inhibition, % at 10 µM; in the data active = inhibition above about 58%; tested in S. cerevisiae
Numbers stand for hits. Shown are actives, neighbours in structure and some others; about 12% of the full set was active somewhere.

How did COc1ccc2[nH]c(C)c(CCN(Cc3cccs3)C(=S)Nc3ccc(F)cc3)c2c1 do in these assays?
L major viab: inactive; Arbovirus anti: inactive; CHOP inh: 78; WT yeast gro inh: inactive

What do the screens show for `COC(=O)c1nn(-c2nc(-c3cccc(OC)c3)cc(C(F)(F)F)n2)cc1[N+](=O)[O-]`?
L major viab: 90.0; Arbovirus anti: inactive; CHOP inh: inactive; WT yeast gro inh: inactive

What do the screens show for `COc1cc(O)cc2occ(-c3ccc(O)cc3)c(=O)c12`?
L major viab: inactive; Arbovirus anti: inactive; CHOP inh: inactive; WT yeast gro inh: inactive

How did O=C(N/N=C/c1ccc([N+](=O)[O-])o1)C(O)c1ccccc1 (configuration not stated) do in these assays?
CHOP inh: inactive

Results for COc1ccc(C(=O)C2CCCN(Cc3cccn3-c3ccccn3)C2)c(OC)c1 (configuration not stated) ?
L major viab: 92; Arbovirus anti: inactive; CHOP inh: inactive; WT yeast gro inh: inactive

Results for CCOc1cc(C)nc(N2CCCC(C(=O)NCc3ccccc3F)C2)n1 (configuration not stated) ?
L major viab: inactive; Arbovirus anti: inactive; CHOP inh: 71; WT yeast gro inh: inactive

How did COc1c(OC(C)=O)ccc(/C=C/c2ccc3cccc(OC)c3n2)c1[N+](=O)[O-] do in these assays?
L major viab: inactive; Arbovirus anti: inactive; CHOP inh: inactive; WT yeast gro inh: inactive

How did CC(C)c1ccc(/C=N/NC(=O)c2nnn(-c3nonc3N)c2CSC2=NCCS2)cc1 do in these assays?
L major viab: 97; Arbovirus anti: inactive; CHOP inh: 74; WT yeast gro inh: inactive

Results for Cc1sc2ncnc(NCCc3ccc(S(N)(=O)=O)cc3)c2c1C ?
L major viab: inactive; Arbovirus anti: inactive; CHOP inh: 73; WT yeast gro inh: inactive

How did Cc1cc(C)n2cc(CSc3ncn[nH]3)nc2n1 do in these assays?
L major viab: inactive; Arbovirus anti: inactive; CHOP inh: inactive; WT yeast gro inh: inactive

What do the screens show for `COc1ccccc1NC(=O)Nc1cc(NC(=O)Nc2ccccc2OC)c(C)nc1C`?
L major viab: 63.9; Arbovirus anti: inactive; CHOP inh: inactive; WT yeast gro inh: inactive

Results for Cc1nn(CC(N)=O)c(=O)c2ccccc12 ?
L major viab: 100; Arbovirus anti: inactive; CHOP inh: inactive; WT yeast gro inh: inactive

How did CCN(CC)C(=O)CN(c1ccc(Cl)cc1)S(=O)(=O)c1ccccc1 do in these assays?
L major viab: 90; Arbovirus anti: inactive; CHOP inh: inactive; WT yeast gro inh: inactive

What do the screens show for `OC(COCCOc1ccc(Br)cc1)CN1CCCCC1` (configuration not stated)?
L major viab: 71; Arbovirus anti: inactive; CHOP inh: inactive; WT yeast gro inh: inactive

What do the screens show for `O=C1CN(C(=O)c2ccccc2)c2ccccc2N1`?
L major viab: inactive; Arbovirus anti: inactive; CHOP inh: inactive; WT yeast gro inh: inactive

What do the screens show for `CCOC(=O)/C(N=Nc1c(Br)cc(Br)cc1Br)=C(\C)O`?
L major viab: inactive; Arbovirus anti: inactive; CHOP inh: 85

What do the screens show for `CC/C(O)=C1\C(=O)CC(c2ccccc2)CC1=NC(C)C` (configuration not stated)?
L major viab: 59; Arbovirus anti: inactive; CHOP inh: inactive; WT yeast gro inh: inactive

Results for O=C(C[n+]1ccccc1)Nc1ccccc1Br ?
L major viab: inactive; Arbovirus anti: inactive; CHOP inh: inactive; WT yeast gro inh: inactive

What do the screens show for `Cc1ccc(C2(CCNS(=O)(=O)c3ccc(C)cc3)CCOC(C(C)C)C2)cc1` (configuration not stated)?
L major viab: 63; Arbovirus anti: inactive; CHOP inh: inactive; WT yeast gro inh: inactive

How did COc1ccccc1CNC(=O)C1CCN(S(=O)(=O)c2c(C)noc2C)CC1 do in these assays?
L major viab: 99.9; Arbovirus anti: inactive; CHOP inh: inactive; WT yeast gro inh: inactive

How did COc1ccccc1NC(=S)N1CC(C)OC(C)C1 (configuration not stated) do in these assays?
L major viab: inactive; Arbovirus anti: inactive; CHOP inh: inactive; WT yeast gro inh: inactive

What do the screens show for `COc1ccccc1C1CCN(c2cc(O)ccc2[N+](=O)[O-])CC1`?
CHOP inh: inactive

What do the screens show for `O=[N+]([O-])c1cccc(-c2cc3cccc[n+]3cc2-c2cccc([N+](=O)[O-])c2)c1`?
L major viab: inactive; Arbovirus anti: inactive; CHOP inh: inactive; WT yeast gro inh: inactive

How did COc1ccc(-c2csc(N(Cc3ccccc3)C(=O)COc3ccc(Cl)cc3)n2)cc1 do in these assays?
L major viab: inactive; Arbovirus anti: inactive; CHOP inh: 91.3; WT yeast gro inh: inactive

What do the screens show for `CCOC(=O)C1=C(c2ccccc2)Nc2ncnn2C1c1cc(OC)ccc1OC` (configuration not stated)?
L major viab: 100; Arbovirus anti: inactive; CHOP inh: inactive; WT yeast gro inh: inactive

What do the screens show for `CC(C)CCSc1nc2c(c(=O)[nH]c(=O)n2C)n1CCc1ccccc1`?
L major viab: inactive; Arbovirus anti: inactive; CHOP inh: 88; WT yeast gro inh: inactive

What do the screens show for `O=C(CN1C(=O)c2ccccc2C1=O)Nc1ccccc1C(=O)NC1CCCCC1`?
L major viab: inactive; Arbovirus anti: inactive; CHOP inh: inactive; WT yeast gro inh: inactive

How did O=C1CC(c2ccco2)CC(O)=C1C=Nc1cc(Cl)ccc1O (configuration not stated) do in these assays?
L major viab: inactive; Arbovirus anti: inactive; CHOP inh: inactive; WT yeast gro inh: inactive

Results for Clc1ccccc1-c1ccc(/C=N/n2cnnc2)o1 ?
L major viab: inactive; Arbovirus anti: inactive; CHOP inh: inactive; WT yeast gro inh: inactive

How did CC(=O)c1cc(C#N)c(N2CCCC2)nc1C do in these assays?
L major viab: 100; Arbovirus anti: inactive; CHOP inh: inactive; WT yeast gro inh: inactive

Results for Clc1ccc(CN2CCN(c3ncnc4scc(-c5cccs5)c34)CC2)cc1 ?
L major viab: inactive; Arbovirus anti: inactive; CHOP inh: inactive; WT yeast gro inh: 60

What do the screens show for `Cc1nnc(SCC(=O)NNC(=O)C(C)C)[nH]c1=O`?
L major viab: inactive; Arbovirus anti: inactive; CHOP inh: inactive; WT yeast gro inh: inactive

What do the screens show for `COc1cc(C(=O)Nc2nc3ccccc3[nH]2)ccc1OC(F)F`?
CHOP inh: inactive

Results for O=C(CN1CCN(c2ccc(O)cc2)CC1)NC(c1ccccc1)c1ccccc1 ?
L major viab: 84; Arbovirus anti: inactive; CHOP inh: inactive; WT yeast gro inh: inactive

How did Cc1ccc(C)c(Oc2cc(NC(=O)CCCn3nc(C)c([N+](=O)[O-])c3C)cc([N+](=O)[O-])c2)c1 do in these assays?
L major viab: inactive; Arbovirus anti: inactive; CHOP inh: 80; WT yeast gro inh: inactive

How did CCn1c(CC(=O)Nc2ccc(C)c(Cl)c2)nnc1SCC(=O)Nc1nc(C)cs1 do in these assays?
L major viab: inactive; Arbovirus anti: inactive; CHOP inh: 79

How did CN(C)Cc1c(-c2ccc(Cl)cc2)nc2ccccn12 do in these assays?
L major viab: inactive; Arbovirus anti: inactive; CHOP inh: inactive; WT yeast gro inh: inactive

Results for N/C(Cc1nc(-c2ccc(Br)cc2)cs1)=N\O ?
L major viab: inactive; Arbovirus anti: inactive; CHOP inh: inactive; WT yeast gro inh: inactive
